Screening data as filed in PubChem.
In the library only some 2.5% were active in any assay of this set; here they are far more common.
FLuc inh: firefly luciferase inhibition; purified firefly luciferase, luminescence, 8 min; 72,000 tested, 2.2% active; Potency, µM (titrated, usually from 57.1 µM), inactives show at the highest dose activity change, negative = inhibition, most hits filed as inhibitors; active means well fitted inhibition curve with a large enough effect; inconclusive means small, poorly fitted or top-dose-only effect; further: nearly all actives have a fitted effect of over 40% in size
Target sequence (P08659 whole entry, looked up): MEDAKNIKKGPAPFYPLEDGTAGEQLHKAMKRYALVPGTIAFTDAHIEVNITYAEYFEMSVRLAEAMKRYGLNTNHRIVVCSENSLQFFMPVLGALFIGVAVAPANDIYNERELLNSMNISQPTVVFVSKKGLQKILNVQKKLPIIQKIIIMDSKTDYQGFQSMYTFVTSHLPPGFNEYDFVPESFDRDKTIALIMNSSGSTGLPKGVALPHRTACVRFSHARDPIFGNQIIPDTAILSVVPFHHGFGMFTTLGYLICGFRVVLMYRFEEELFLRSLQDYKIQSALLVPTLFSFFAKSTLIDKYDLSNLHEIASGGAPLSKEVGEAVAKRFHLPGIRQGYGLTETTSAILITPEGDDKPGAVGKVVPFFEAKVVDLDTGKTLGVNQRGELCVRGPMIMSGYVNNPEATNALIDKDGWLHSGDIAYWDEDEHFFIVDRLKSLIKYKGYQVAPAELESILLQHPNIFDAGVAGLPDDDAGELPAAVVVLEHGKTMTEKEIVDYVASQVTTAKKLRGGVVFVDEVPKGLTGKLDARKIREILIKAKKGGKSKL
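Inhibition of light generation by firefly luciferase from ATP and luciferin was profiled with concentration-response curves per sample, ATP held at 10 uM within the enzyme's linear range. Plates were read by luminescence after an 8-minute ambient incubation.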
Bst PK mod: alters activity of Bacillus stearothermophilus pyruvate kinase | purified pyruvate kinase, luminescence ATP production; ribose 5-phosphate activator present at AC10 | Potency, µM | 51,000 tested, 1.2% active | AID 361; in the data active means potency below about 11 µM; inconclusive means mostly about 12 µM to 25 µM;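 the screen sought inhibitors and activators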;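 further: scaled between full activation by ribose 5 phosphate and full inhibition by luteolin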
* hit, by the source's call; i = inactive; u = inconclusive; x = no result shown; ! = not confirmed by another sample; [ ] = remark or other dose. Unless noted, on the % scale 0 is the no-effect control and ±100 the full control effect; potency means the concentration at half of the fitted maximal effect.

SMILES	FLuc inh	Bst PK mod
COc1ccc(OC)c2c(=S)c3ccccc3[nH]c12	2.5%	x
CC(=O)c1sc(NC(=O)c2ccccc2F)nc1C	15.8µM*	x
c1ccc(-c2ccccc2-c2nc(-c3cccnc3)no2)cc1	1.6%	>57
COc1ccc(OC(=O)c2cc3ccccc3o2)cc1	7.94µM*	u
Cc1cccn2cc(-c3ccccc3)nc12	10µM*	u
c1c2c(cc3sc(N4CCOCC4)nc13)OCCO2	1.58µM*	4.45*
Cc1ccc(C[C@H](Cc2nc3ccccc3[nH]2)c2nc3ccccc3[nH]2)cc1	-4.9%[11.4 µM]	x
C=CCNS(=O)(=O)c1ncnc2nc[nH]c12	1.3%[11.4 µM]	x
O=C1C=C(Nc2nc(C(=O)O)cc(=O)[nH]2)c2ccccc2C1=O	3.9%[11.4 µM]	x
Oc1c(/C=N/c2ncn[nH]2)ccc2ccccc12	-0.8%	x
CN(C)c1ncnc2ccc(-c3ccccc3C#N)cc12	1.5%[2.29 µM]	x
CCCS(=O)(=O)NCc1cn2cccc(C)c2n1	0.5%	>57
c1ccc2sc(SCN(C3CCCCC3)C3CCCCC3)nc2c1	3.1%[11.4 µM]	x
COc1ccc(-c2cc(C(=O)OCC(=O)N3CCCC3)c3ccccc3n2)cc1	20µM*	10.1*
c1ccc(CCc2cccnc2)nc1	-4.1%[11.4 µM]	x
COc1cc2ccc([C@H](C)NCC#N)cc2cc1OC	2.0%[11.4 µM]	x
Nc1nncn1C(=O)c1c(Cl)cccc1Cl	-1.6%	u
CC(C)C(=O)Nc1ccc(-c2nc3cccnc3o2)cc1	5.01µM*	x
COc1cc(OC)cc(-c2nc3cc(C)ccc3o2)c1	15.8µM*	i
COc1cc(OC)cc(C(=O)Nn2c(C)nc3ccccc3c2=O)c1	1.4%	>57
COCCNc1ncnc2ccc(-c3ccccc3C(F)(F)F)cc12	0.4%[2.29 µM]	x
CCNc1ncc2nc(-c3ccc(F)cc3)c(=O)n(CCOC)c2n1	0.5%[11.4 µM]	x
CCOC(=O)c1ccc(Nc2cc(C)nc(N3CCOCC3)n2)cc1	0.0%	1.52*
O=C(CC(Nc1ccccc1)C(=O)O)c1ccccc1 (stereo not given)	12.6µM*	10.4*
CC(=O)c1cccc(NC(=O)Nc2cccnc2)c1	-25.4%	>57
SMILES	FLuc inh	Bst PK mod
NC1=C2NC=N[C@@H]2N(C/C=C\c2ccccc2)C=N1	-0.4%[11.4 µM]	x
Cn1cccc1-c1nc2ccc(NC(=O)c3cccs3)cc2[nH]1	-24.5%	i
CC(C)CO/N=C1/C[C@@H](O)[C@@H](O)[C@@H]2[C@@H]3C(=O)N(C(C)(C)C)C(=O)[C@H]3CC[C@@H]12	-1.0%[11.4 µM]	x
COc1ccccc1C(=O)NCc1ccc2c(c1)OCO2	0.8%	x
CC(C)Cn1nc(NS(=O)(=O)c2ccccc2)c2cc3ccccc3nc21	6.31µM*	4.25*
CN(C)CCNc1ccccn1	2.6%[11.4 µM]	x
CC[C@]1(O)C[C@H]2CN(CCc3c([nH]c4ccccc34)[C@](C(=O)OC)(c3cc4c(cc3OC)N(C)[C@@H]3[C@](O)(C(=O)OC)[C@H](OC(C)=O)[C@]5(CC)C=CCN6CC[C@]43[C@@H]65)C2)C1	-0.8%	x
O=c1cc(-c2ccccc2)nc2nc(CCc3ccccc3)[nH]n12	-1.0%	>57
Clc1ccc(Nc2nc(NCCN3CCOCC3)nc(N3CCOCC3)n2)cc1	-1.7%	x
CCCn1nc(NS(=O)(=O)c2ccccc2)c2cc3ccccc3nc21	2.4%	>57
O=C1C[C@H]2C(=O)[C@@H]1[C@@H](C(=O)O)[C@H]2C(=O)O	1.7%[11.4 µM]	x
O=C(Nc1ccc2c(c1)OCO2)c1ccncc1	-4.8%	x
Cc1occc1-c1nc(-c2ccccn2)no1	12.6µM*	x
COc1ccccc1C(=O)Nc1ccc2c(c1)OCCO2	15.8µM*	i
Oc1[nH]c2ccccc2c1/C=N/c1nccs1	25.1µM*	u
COc1ccc(-c2ccc(-c3nnn(CC(=O)N4CCOCC4)n3)cc2)cc1	1.58µM*	2.64*
FC(F)(F)c1ccccc1-c1ccc2ncnc(NCc3cccnc3)c2c1	2.5%[2.29 µM]	x
Cn1c(=O)c2c(ncn2CN2CCN(Cn3cnc4c3c(=O)n(C)c(=O)n4C)CC2)n(C)c1=O	1.7%[11.4 µM]	x
COC(=O)[C@@H](NC(=O)c1cc(-c2ccccc2)nc2ccccc12)c1ccccc1	1.8%	x
COC(=O)CC[C@@H](C)[C@H]1CC[C@H]2[C@H]3CC[C@H]4C[C@@H]5CC[C@@]4(C)C3(O5)[C@@H](Br)[C@@H](Br)[C@@]12C	2.3%[11.4 µM]	x
O=C(Nc1cccc2nsnc12)c1cccs1	15.8µM*!	>11.4
CC(C)=CCC/C(C)=C/COc1c2ccoc2cc2oc(=O)ccc12	-0.1%[11.4 µM]	x
COc1cccc(-c2nc(NCCN3CCOCC3)c3ccccc3n2)c1	-0.6%[2.29 µM]	x
Cc1ccsc1C(=O)OCC(=O)N1CCOCC1	4.5%	>57
COc1ccc(CNC(=O)c2cc(-c3cccc(OC)c3)on2)cc1	-2.5%	x
SMILES	FLuc inh	Bst PK mod
CCCCNc1ncnc2c1cnn2-c1ccc(Cl)cc1	10µM*	x
O=C(Nc1cccc2cccnc12)c1cccnc1	-1.4%	9.75*
COc1cc2cc3c4cc(OC)c(OC)cc4cc[n+]3c(C)c2cc1OC	3.9%[25.5 µM]	x
Brc1ccc(C2Nc3cccc4cccc(c34)N2)o1	-16.6%	x
O=C(N=c1nc2ccccn2s1)c1ccccc1	0.794µM*	1.14*
c1ccc(CNc2nc(-c3ccc4c(c3)OCO4)nc3ccccc23)cc1	3.0%[2.29 µM]	x
O=C(c1cc(-c2cccc(O)c2)on1)N1CCOCC1	12.6µM*	x
Clc1ccc(-c2nnc(-c3cccc4ccccc34)o2)cc1Cl	4.0%[11.4 µM]	x
O=C(Nc1ccc(CN2CCCCC2)cc1)c1ccc(Br)o1	12.6µM*	>57
COc1ccc(C(=O)[C@H](Br)[C@H](Br)C(=O)O)cc1	0.6%[11.4 µM]	x
O=C(O)CCc1nc2ccccc2[nH]1	0.7%[11.4 µM]	x
COc1ccc(NC(=O)Nc2cccc(C(=O)N3CCOCC3)c2)cc1OC	-8.1%[25.5 µM]	>25.6
Cc1cc(C(=O)OCC(=O)N2CCOCC2)c2ccccc2n1	3.9%	>57
CCOc1ccc(C(=O)Nc2cccc(-c3nc4cccnc4o3)c2)cc1Cl	-14.1%	>57
Cc1ccc2nc(-c3ccc(S(=O)(=O)N4CCOCC4)cc3)cn2c1	0.9%	>57
CC(=O)c1ccc(NC(=O)c2noc3c2CCCCC3)cc1	u	>57
[O-][N+]1(CC[N+]2([O-])CCCCC2)CCCCC1	0.7%[11.4 µM]	x
COc1ccc(OC)c2[nH]c(=O)c(CCNC(=O)C(C)C)cc12	-0.1%	x
COc1cc(NC(=O)C(C)C)ccc1NC(=O)c1ccco1	20µM*	x
O=C(c1cc2ccccc2o1)N1CCCCCC1	-2.8%	>57
CCN1CCN(/C=N/c2nc3c(s2)CCCC3)CC1	12.6µM*	u
Cc1nc2ccccc2c(=O)n1/N=C/c1ccncc1	0.1%	x
Cn1c(=O)c2[nH]c(CS(=O)(=O)Cc3nc4c([nH]3)c(=O)n(C)c(=O)n4C)nc2n(C)c1=O	1.8%[11.4 µM]	x
CCOc1ccc(Nc2cc(C)nc(N3CCOCC3)n2)cc1	0.5%	1.45*
O=C(NC1=NCCS1)c1cc2ccccc2o1	5.01µM*	x
SMILES	FLuc inh	Bst PK mod
CN(C)Cc1ccc(C(C)(C)C)cc1-c1cc(C(C)(C)C)ccc1CN(C)C	0.5%[11.4 µM]	x
CCOc1ccc(Nc2nc(NCCN3CCOCC3)nc(OC)n2)cc1	-2.8%	6.31*
O=C1CN2CCN(CC2)CC(=O)Nc2ccc(cc2)S(=O)(=O)c2ccc(cc2)NC(=O)CN2CCN(CC2)CC(=O)Nc2ccc(cc2)S(=O)(=O)c2ccc(cc2)N1	0.2%[11.4 µM]	x
c1ccc(-c2noc(-c3ccc4ccccc4c3)n2)nc1	0.199µM*	0.156*
CC(C)Cc1cc(-c2ccco2)c(C#N)c(N)n1	-0.4%	x
COc1cc(C(=O)Nc2nc3ccccc3[nH]2)cc(OC)c1OC	-20.4%	x
